Measured values published in PubChem BioAssay AID1159580 (chemical genetic matrix, 2015).
Where “and” joins values, the source holds several entries; their conditions need not be identical. Equal entries are not always repeated. Out of some 5,500 compounds screened, about 2,000 (36%) were called active. Another 18% or so got no clear call; they are omitted. No stated cut-off is given here; in the data, active means normalized growth mostly below about 0.91 (no sharp cut-off); inconclusive means no clear call, values can overlap the other calls; inactive means mostly above about 0.92. The list shows a part of the results.

Assay: chemical genetic growth profiling, strain panel (AID 1159580);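 further: tested at 20 µM; growth read once vehicle control cultures reached saturation at 30 °C; 1 = growth at the plate median or of vehicle wells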
Details: S. cerevisiae deletion strains, growth OD

Measured: normalized growth

O=C(O)c1cc2cc(Cl)ccc2[nH]1
inactive: locus YAL013W, strain DEP1, stronger effect = lower value 1.01 | locus YAL021C, strain ccr4, stronger effect = lower value 0.995 | locus YAL026C, strain drs2, stronger effect = lower value 0.988 | locus YAL030W, strain snc1, stronger effect = lower value 0.989 | locus YBL061C, strain skt5, stronger effect = lower value 0.991 | locus YBR009C, strain hhf1, stronger effect = lower value 0.978 | locus YBR021W, strain FUR4, stronger effect = lower value 0.998 | locus YBR023C, strain chs3, stronger effect = lower value 0.986 | locus YBR171W, strain sec66, stronger effect = lower value 0.986 | locus YBR229C, strain ROT2, stronger effect = lower value 1.01 | locus YBR231C, strain swc5, stronger effect = lower value 0.987 | locus YBR279W, strain paf1, stronger effect = lower value 0.995 | locus YCL011C, strain gbp2, stronger effect = lower value 0.985 | locus YCL016C, strain dcc1, stronger effect = lower value 0.988 | locus YCL029C, strain bik1, stronger effect = lower value 0.983 | locus YCL061C, strain MRC1, stronger effect = lower value 0.984 | locus YCL069W, strain vba3, stronger effect = lower value 0.993 | locus YCR088W, strain abp1, stronger effect = lower value 0.975 | locus YDL005C, strain med2, stronger effect = lower value 0.987 | locus YDL035C, strain GPR1, stronger effect = lower value 1.02 | locus YDL040C, strain nat1, stronger effect = lower value 0.989 | locus YDL074C, strain BRE1, stronger effect = lower value 1.05 | locus YDL101C, strain DUN1, stronger effect = lower value 1.03 | locus YDL134C, strain PPH21, stronger effect = lower value 1.01 | locus YDL185W, strain tfp1, stronger effect = lower value 0.973 | locus YDL192W, strain arf1, stronger effect = lower value 0.989 | locus YDR001C, strain nth1, stronger effect = lower value 0.981 | locus YDR069C, strain doa4, stronger effect = lower value 0.983 | locus YDR101C, strain arx1, stronger effect = lower value 0.971 | locus YDR137W, strain rgp1, stronger effect = lower value 0.999 | locus YDR150W, strain NUM1, stronger effect = lower value 1.01 | locus YDR159W, strain sac3, stronger effect = lower value 0.977 | locus YDR162C, strain NBP2, stronger effect = lower value 1.05 | locus YDR195W, strain ref2 0.998 | locus YDR297W, strain sur2, stronger effect = lower value 0.997 | locus YDR318W, strain mcm21, stronger effect = lower value 0.984 | locus YDR334W, strain swr1, stronger effect = lower value 0.986 | locus YDR335W, strain msn5, stronger effect = lower value 0.988 | locus YDR388W, stronger effect = lower value 0.98 | locus YDR392W, strain spt3, stronger effect = lower value 0.953 | locus YDR502C, strain sam2, stronger effect = lower value 0.998 | locus YEL003W, strain gim4, stronger effect = lower value 1 | locus YEL037C, strain rad23, stronger effect = lower value 0.98 | locus YEL061C, strain CIN8 (second series), stronger effect = lower value 0.981 | locus YEL061C, strain CIN8, stronger effect = lower value 1 | locus YER015W, strain faa2, stronger effect = lower value 0.993 | locus YER016W, strain bim1, stronger effect = lower value 0.984 | locus YER110C, stronger effect = lower value 0.982 | locus YER111C, strain swi4, stronger effect = lower value 0.98 | locus YER155C, strain BEM2 (second series), stronger effect = lower value 0.972 | locus YER155C, strain BEM2, stronger effect = lower value 1.01 | locus YER167W, strain BCK2, stronger effect = lower value 1.01 | locus YFR010W, strain ubp6, stronger effect = lower value 0.986 | locus YGL078C, strain dbp3, stronger effect = lower value 0.979 | locus YGL086W, strain mad1, stronger effect = lower value 0.977 | locus YGL167C, strain pmr1, stronger effect = lower value 0.988 | locus YGL173C, strain kem1, stronger effect = lower value 0.984 | locus YGL227W, strain vid30, stronger effect = lower value 0.973 | locus YGL240W, strain doc1, stronger effect = lower value 0.984 | locus YGL248W, strain PDE1, stronger effect = lower value 1.01 | locus YGL253W, strain hxk2, stronger effect = lower value 0.994 | locus YGR078C, strain PAC10, stronger effect = lower value 1.03 | locus YGR135W, strain pre9, stronger effect = lower value 0.994 | locus YGR229C, strain SMI1, stronger effect = lower value 1.02 | locus YGR252W, strain gcn5, stronger effect = lower value 0.928 | locus YHR013C, strain ard1, stronger effect = lower value 0.973 | locus YHR027C, strain rpn1, stronger effect = lower value 0.988 | locus YHR030C, strain SLT2, stronger effect = lower value 0.997 and 0.95 | locus YHR079C, strain IRE1 (second series), stronger effect = lower value 0.984 | locus YHR079C, strain IRE1, stronger effect = lower value 0.932 | locus YHR094C, strain hxt1, stronger effect = lower value 0.984 | locus YHR129C, strain ARP1, stronger effect = lower value 1.01 | locus YHR142W, strain chs7, stronger effect = lower value 0.984 | locus YHR200W, strain rpn10, stronger effect = lower value 0.99 | locus YIL066C, strain RNR3, stronger effect = lower value 1.01 | locus YIL073C, strain SPO22, stronger effect = lower value 1.02 | locus YIL125W, strain kgd1, stronger effect = lower value 0.979 | locus YIR030C, strain dcg1, stronger effect = lower value 0.991 | locus YJL092W, strain hpr5, stronger effect = lower value 0.98 | locus YJL095W, strain BCK1 (second series), stronger effect = lower value 0.983 | locus YJL095W, strain BCK1, stronger effect = lower value 1.03 and 0.942 | locus YJL115W, strain asf1, stronger effect = lower value 0.992 | locus YJL129C, strain trk1, stronger effect = lower value 0.99 | locus YJL134W, strain LCB3, stronger effect = lower value 1.01 | locus YJL154C, strain vps35, stronger effect = lower value 0.985 | locus YJL164C, strain tpk1, stronger effect = lower value 0.99 | locus YJL166W, strain qcr8, stronger effect = lower value 0.995 | locus YJL168C, strain set2, stronger effect = lower value 0.986 | locus YJL187C, strain SWE1 (second series), stronger effect = lower value 1.02 | locus YJL187C, strain SWE1, stronger effect = lower value 0.992 | locus YJR043C, strain POL32, stronger effect = lower value 0.984 | locus YJR066W, strain TOR1, stronger effect = lower value 0.903
